Source: PubChem BioAssay
Cycloheximide cs = counter-screen for Shiga toxin inhibitors: cycloheximide protein synthesis inhibition; cell reporter, cycloheximide protein synthesis inhibition counterscreen; 300,000 compounds, 12% hits; max response, %; AID 2314; in the data active = max response mostly above about 13%, no sharp cut-off; inactive = mostly below about 14%; also: read at 38.3 µM for the half of the compounds with a filed dose; 0% is about no effect
Shiga inhibitor = Shiga toxin inhibition | Vero cells, Shiga toxin protein synthesis inhibition reporter | inhibition, % at 38.7 µM | 290,000 compounds, 9.2% hits; in the data active = inhibition mostly above about 28%, no sharp cut-off; inactive = mostly below about 43%; also: 0% is about no effect
LmPK inhibitor = LmPK (Leishmania mexicana) enzyme inhibition; AID 1721; Potency, µM (top dose mostly 57.5 µM), inactives show at the top dose activity change, negative = inhibition, most hits filed as inhibitors; purified LmPK, Kinase-Glo ATP luminescence, 1 h; 290,000 compounds, 0.37% hits; also: potency is read from the fitted curve at half-maximal effect; % is scaled to controls: 0 for no effect and ±100 for the full control effect
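Kinase-Glo luminescence read after 1 h RT reaction of 0.1 nM LmPK with 0.5 mM PEP and 0.1 mM ADP. Activity scaled between uninhibited and enzyme-free controls.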
Giardia FBPA inh = inhibitors of Giardia lamblia fructose-1,6-bisphosphate aldolase; A8B2U2; purified Giardia FBPA; Potency, µM (highest dose often 59.6 µM), for inactives: top-dose activity, negative = inhibition, most hits filed as inhibitors; 290,000 compounds, 0.71% hits; AID 2451; also: potency is read from the fitted curve at half-maximal effect; % is scaled to controls: 0 for no effect and ±100 for the full control effect; nearly all actives have a fitted effect of over 55% in size
Target sequence (A8B2U2 whole entry, looked up): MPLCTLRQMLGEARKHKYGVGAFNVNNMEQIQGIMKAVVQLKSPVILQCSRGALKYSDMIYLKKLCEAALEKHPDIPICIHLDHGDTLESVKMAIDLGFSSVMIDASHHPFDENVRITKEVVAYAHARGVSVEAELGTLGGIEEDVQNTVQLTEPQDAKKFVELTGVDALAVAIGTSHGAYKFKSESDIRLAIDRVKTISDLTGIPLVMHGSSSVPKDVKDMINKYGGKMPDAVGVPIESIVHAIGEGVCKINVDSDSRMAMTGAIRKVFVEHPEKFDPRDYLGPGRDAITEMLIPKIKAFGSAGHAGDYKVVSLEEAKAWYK
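Giardia FBPA (40 nM reagent) was preincubated 10 min at RT with compound (up to 57.5 uM final), then substrate plus GAPDH/TPI/NAD/arsenate coupling system with diaphorase/resazurin was added; resorufin fluorescence (525/598 nm) was read after 20 min.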
NS1 inh = inhibitors of influenza NS1 protein function; Potency, µM (titrated, usually from 46.1 µM), inactives show at the highest dose activity, positive = more growth; 270,000 compounds, 0.4% hits; AID 2326; calls by dose curve; also: potency is read from the fitted curve at half-maximal effect; actives are rising curves; nearly all actives have a fitted effect of over 50% in size
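Read-out: OD600 growth recovery of NS1-expressing budding yeast. Cells grown overnight at 30C in -URA glucose medium, washed, resuspended and diluted 1:100 in 2% galactose assay medium, pH 6.0. Same strain lacking NS1 served as positive control.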
Active calls of the source: *; u = inconclusive; x = no result given; [ ] = remark or other dose. Rows were chosen to be rich in hits. Some 14% of all compounds tested hit in one or more screens of this group. Unless noted, calls follow the shape of the dose curve; as a rule, active = well fitted curve in the direction sought with a large enough effect; inconclusive = small, poorly fitted or top-dose-only effect, or another doubt; inactive = no such curve, though single readings can be large; an effect the other way counts as inactive or inconclusive.

SMILES | Cycloheximide cs | Shiga inhibitor | LmPK inhibitor | Giardia FBPA inh | NS1 inh
CC(C)Oc1ccc(Br)cc1C(=O)N/N=C/c1c[nH]c2ccccc12 | 4.1 | -6.0 | 1.0% | 0.2% | -0.7%
COc1ccc(OCc2cc(C(=O)NCC(C)(C)N3CCOCC3)no2)c(Cl)c1 | 19.9 | 36.1* | 0.9% | x | -10.5%
CCCCCCCCCCCCCCC(C(=O)OC)C(O)(CC(=O)OC)C(=O)OC (stereo not given) | x | x | x | -14.8% | x
COc1ccc(C(=O)NC(C(=O)NCCc2ccc3c(c2)OCCO3)C(C)C)cc1 (stereo not given) | 21.5* | 74.3* | -7.8% | 3.4% | x
O=C(O)c1cc(NC(=O)c2ccco2)cc(NC(=O)c2ccco2)c1 | -3.1 | 16.7 | 7.2% | 1.2% | -4.0%
CCOC(=O)C(C)Oc1ccc2c(-c3cccc([N+](=O)[O-])c3)cc(=O)oc2c1 (stereo not given) | -5.6 | -17.0 | -2.2% | -4.7% | -9.0%
NS(=O)(=O)c1ccc(C(=O)Nc2ccc(-c3nc4cccnc4s3)cc2)cc1 | 48.2* | 69.7* | -0.2% | 4.7% | 3.8%
Cc1ccc(Cl)cc1NC(=O)C(=O)N1CCCCC1 | -2.8 | 22.5 | -6.5% | 1.2% | x
CC(C)Oc1ccccc1C1Nc2ccccc2C(=O)N1c1ccc2c(c1)OCCO2 (stereo not given) | 54.0* | 71.1* | 0.7% | 2.3% | -3.8%
COc1ccc(C2Nc3ccccc3C(=O)N2O)cc1OC (stereo not given) | 20.3* | 16.4 | 1.4% | 4.1% | -2.4%
CCC(CC)(CC(=O)Nc1cccc(/C=C/c2nc(C3CCC3)cs2)c1)C(=O)O | x | x | x | 0.1% | x
O=C(Nc1cc([N+](=O)[O-])ccc1C(=O)Nc1cccnc1)c1ccccc1 | -1.1 | -14.0 | -10.6% | x | 11.4%
Cc1c(/C=N\NC(=O)c2ccc(F)cc2)cnn1C | 16.4 | 26.5* | -2.0% | -1.7% | 13.4%
COc1ccc(N/C=C(\C(C)=O)c2ccc(OC)c(OC)c2)cc1OC | -1.3 | -22.5 | -0.8% | -9.3% | x
Cc1cc(C)cc(C(=O)NC(=S)Nc2ccc(Cc3ccncc3)cc2)c1 | -1.3 | -7.6 | 1.6% | -0.2% | 16.1%
CC(C)Cc1nnc(NC(=O)CCC(=O)N2CCN(c3ccc(Cl)cc3)CC2)s1 | -2.9 | -6.9 | 5.7% | 5.0% | 11.1%
Cc1ccc(NC(=O)C2CCN(S(=O)(=O)c3cccs3)CC2)c(O)c1 | -2.6 | -7.6 | -7.0% | -18.3% | -5.5%
COc1ccccc1CNC(=O)C1CCC(CNS(=O)(=O)c2ccccc2)CC1 (stereo not given) | -5.7 | -9.0 | -2.3% | 5.8% | -7.6%
COc1ccccc1CNC(=O)Cn1cccc1C(=O)c1ccccc1 | 27.5 | 48.3* | -0.1% | -2.3% | -5.9%
O=C(N/N=C/c1c(O)n(CCc2ccc(F)cc2)c(=O)[nH]c1=O)c1ccncc1 | 15.4 | -1.1 | -6.4% | 1.7% | x
Clc1ccc(Cn2c(/C=C/c3ccco3)nc3ccccc32)cc1 | 215.6* | 187.4* | -11.3% | -5.7% | -24.5%
CC(C)(C(=O)c1cccnc1)c1cccnc1 | x | x | x | -8.5%[21.7 µM] | x
COc1cccc2[nH]c(=O)c(-c3ccccc3)cc12 | 61.2* | 120.5* | -1.7% | -19.9% | -33.7%
O=C(Nc1ccc(-c2nnc(-c3ccco3)o2)cc1)C(c1ccccc1)c1ccccc1 | -1.0 | -6.0 | 2.8% | 0.5% | -7.2%
O=C(Nc1ccc(F)c(Cl)c1)Nc1csc2ccccc12 | 38.0* | 56.7* | 4.5% | -12.3% | -5.3%
SMILES | Cycloheximide cs | Shiga inhibitor | LmPK inhibitor | Giardia FBPA inh | NS1 inh
CCCCN(CC)c1nc(C)nc2c1c(C)c(C)n2-c1c(C)cc(C)cc1C | 5.2 | 4.9 | x | -16.3% | x
CC(=O)c1cccc(NC(=O)N2CCCc3ccccc32)c1 | 20.9* | 57.6 | -2.3% | u | -10.1%
Cc1nc2c(oc3ccccc32)c(=O)o1 | 87.9* | 143.7* | 1.4% | -7.4% | -13.3%
CC(CNC(=O)CCc1nnc(CCC2CCCCC2)o1)c1ccccc1 (stereo not given) | 20.8* | 38.2 | 7.8% | 3.0% | -3.3%
O=C(Nc1ccccc1Cl)NC1(C(=O)NCc2cccnc2)CCCCC1 | -3.7 | -6.8 | 6.7% | -7.7% | -3.9%
Cc1noc(NS(=O)(=O)c2ccc(NC(=O)C(CC(C)C)N3C(=O)c4ccccc4C3=O)cc2)c1C (stereo not given) | -2.2 | 25.3 | 9.2% | 17.6% | 0.1%
CCN(CC)c1ccc2nc3c4ccccc4c(=O)cc-3oc2c1 | 52.1* | 64.9* | -2.2% | -18.4% | 1.2%
O=C(NC1CCCc2ccccc21)c1cn2ccccc2n1 (stereo not given) | 19.0* | 15.3 | -1.2% | -3.9% | x
CCN1CCN(c2ccc(S(=O)(=O)N3CCOCC3)cc2NC(=O)COc2ccc(F)cc2Cl)CC1 | -1.2 | -3.7 | -0.8% | x | 7.5%
CCN1C(C)=C(C(=O)OC)C(c2ccccc2)N2C(=O)[C@@]3(C(=O)OC)O[C@@]12C1C(=O)CCCC13 (stereo not given in full) | x | x | x | -0.2%[12.9 µM] | x
COC(=O)C1CCN(C(=O)Cc2ccc(Br)cc2)CC1 | 28.2* | 66.0* | 8.8% | 7.9% | -5.1%
CC[C@](C)(CN(C)C)OC(=O)c1ccccc1 | x | x | x | -0.9%[21.7 µM] | x
